Assay results as given in ChEMBL document CHEMBL4513216, “Probing the Open Global Health Chemical Diversity Library for Multistage-Active Starting Points for Next-Generation Antimalarials” (ACS Infect Dis, 2020).
The campaign covered roughly 69,000 compounds. About 8,600 (12%) showed an effect of 50% or more. Many of the other results were omitted from the sample, so strong results are more common in it than they were.

Test system: Plasmodium berghei
Assay: Screen against P. berghei liver stage (PbLuc), transformed with Luciferase, at 10uM
Format: functional, HepG2
Settings: tested at 10 uM

Row | Structure (SMILES) | INHIBITION [%]
1 | O=C(Nc1ccnc2ccnn12)c1ccc(N2CCC(O)CC2)cc1 | 38.1
2 | CO[C@@H]1CCN(Cc2c(C)noc2C)[C@@H]2CN(Cc3cccnc3)C[C@@H]21 | 22.6
3 | Cc1nc(CN2CCC3(CCN(C(=O)c4ccoc4C)CC3)C2)cs1 | 66.2
4 | CC(NCC1(N(C)C)CCOCC1)c1ccc(Cl)cc1 (centres undefined) | -2.025
5 | COCCC1(C(=O)O)CCCN(Cc2cc3c(cc2Cl)OCO3)C1 (centres undefined) | 58.5
6 | OCCN1CCC(c2cncc(-c3cccc(Cl)c3)n2)CC1 | 23.2
7 | CCCn1cc(CN2CCCC2c2cccc(-n3ccnc3)n2)cn1 (centres undefined) | 15.9
8 | CN(C)C(=O)N1C[C@H]2CC[C@@H](C1)N(Cc1nnc(-c3ccccc3)o1)C2 | -3.73
9 | Nc1ccnc(N2CCCC(CO)(Cc3cccc(Cl)c3)C2)n1 (centres undefined) | 44.9
10 | Cn1cc(N2CCN(c3ccc(C#N)c(Cl)c3)CC2=O)cn1 | -11.6
11 | Cc1ccc(C(CNCc2cccn2C)N2CCOCC2)s1 (centres undefined) | 38
12 | CCn1cc(CNCC(c2ccc(C)s2)N2CCOCC2)cn1 (centres undefined) | 14.9
13 | COC(=O)c1sccc1S(=O)(=O)N1CCc2c(ncnc2N(C)C)C1 | 58.1
14 | CCCS(=O)(=O)N1CCN(c2ccc3nnc(CC)n3n2)CC1 | -37.2
15 | Cc1c2nnn(CC(=O)N(C)C)c(=O)c2nn1C | 69.4
16 | CNC(=O)c1[nH]nc2c1CN(c1cc(C3CCCNC3)nc(C)n1)CC2 (centres undefined) | 55.4
17 | Cc1nc(NCc2cccnc2)c2c(n1)c(C)nn2C | 1.81
18 | Cc1cnn(CCNCc2ccc(OCc3noc(C)n3)cc2)c1 | 66.3
19 | Cc1nc(C)n(CCC(=O)NCC2CCCOC2)n1 (centres undefined) | 26.55
20 | Cc1nc(CN2C(=O)CCC23CCN(Cc2ccco2)CC3)cs1 | 3.17
21 | CCOCCn1c(=O)[nH]c2cc(C(=O)N(C)Cc3ccno3)ccc21 | 8.35
22 | Cc1nc(CN2C[C@@H]3CN(C(=O)c4ccoc4C)C[C@@H]3C2)cs1 | 1.48

Row | Structure (SMILES) | INHIBITION [%]
23 | CN(Cc1nc(C2CC2)no1)C(=O)C1COc2ccccc2C1 (centres undefined) | -9.08
24 | N#CCSCCCN1CCC(C(=O)N2CCCCCC2)CC1 | 51.8
25 | Cn1cnc(S(=O)(=O)N2CC3(CCN(Cc4ccncc4)C3)C2)c1 | 21.3
26 | Cn1c(C(=O)NC2CC2)nc2c1CCN(c1ncccn1)C2 | 21.6
27 | O=C(N1CCCO1)[C@@]12CCO[C@@H]1CCN(C1CCCCC1)C2 | 13
28 | N#Cc1cccc(N2CCCC(CO)(Cc3ccccc3F)C2)n1 (centres undefined) | 23.5
29 | CNc1cc(C2CCCNC2)nc(C)n1 (centres undefined) | 16.4875
30 | COCCCNc1cc(C)nn2cnnc12 | 3.35
31 | CN(CC(C)(C)O)C1CCCN(Cc2noc(C3CC3)n2)C1 (centres undefined) | 25.1
32 | O=C1[C@@H]2CN(c3ncnc4sccc34)C[C@]2(C(=O)O)CN1CC1CC1 | 29.2
33 | Cc1ccccc1C(C(=O)NCCSC(F)(F)F)N(C)C (centres undefined) | -33.8
34 | COC(=O)Cn1c(=O)[nH]c2cn(-c3ccc(C)cc3)c(=O)n21 | -1.04
35 | Cc1cc(C)n(Cc2cccc(C(=O)N3CCOCC3(C)C)c2)n1 | -4.23
36 | CCNc1cc2c(nn1)CCN(C(=O)c1c(C)noc1C)C2 | 14.1
37 | CC(C)(C)OCCN1CCCC1c1nc(Cc2ccc(F)cc2)no1 (centres undefined) | 10.6
38 | O=C(O)c1cc(S(=O)(=O)Nc2ccc(F)cc2Cl)cc2c1OCCO2 | 23.5
39 | CC1(C)Cc2nc(C(C)(C)C)ncc2C(NC(=O)Cc2nnn[nH]2)C1 (centres undefined) | -0.71
40 | CO[C@@H]1CC[C@H]2[C@H]1OCCN2Cc1ccc(F)c(F)c1 | -8.28
41 | COc1c(C2CCCN2c2ncnc3sccc23)c(C)nn1C (centres undefined) | 40
42 | COc1ccc(OCCCNCCn2cccn2)cc1 | 64.7
43 | O=C(NC1CCN(CC2CC2)C1)c1ccc(C(=O)c2cc[nH]c2)cc1 (centres undefined) | 10.6
44 | CN(C)c1ncnc2c1CCN(C(=O)c1sccc1S(N)(=O)=O)C2 | -9.18

Row | Structure (SMILES) | INHIBITION [%]
45 | COc1ccc(CN2CCc3[nH]nc(C(=O)N(C)C)c3C2)cc1 | 21.1
46 | C[C@@H](NC(=O)c1cccs1)c1onc(-c2cccnc2)c1C(=O)O | -20.8
47 | Cc1cc(-c2cc(N)c(=O)n(CC(=O)NC3CCCCC3)n2)c(C)o1 | 13.835
48 | CCCc1nc(N2CC[C@@H](c3ccc4ccccc4c3)[C@H](O)C2)no1 | 36.7
49 | COC[C@]1(O)CCN(c2cc(OC)ncn2)CC1(C)C | -31.7
50 | O=C(O)[C@@H]1CN(C(=O)Cc2ccccc2Cl)C[C@H]1C1CC1 | 79.2
51 | CCC(C(=O)Nc1ccc2cn(CC)nc2c1)N1CCCC1=O (centres undefined) | 54.5
52 | COCCn1c2c(ccc1=O)CCN(Cc1ccoc1)CC2 | 25.1
53 | Cn1cccc1C(=O)N1C[C@@H](OCc2ccncc2)[C@@H]2OCCC[C@@H]21 | 42.5
54 | Cc1nn(C)cc1-c1ccnc(N(C)Cc2ccc(F)cc2)n1 | 30.1
55 | CN1CCC(NC(=O)CC2CN(Cc3ccccc3)CCO2)CC1 (centres undefined) | 9.41
56 | O=C(CCn1cncn1)NCC1CCCC1 | 63.8
57 | COC(=O)c1sccc1S(=O)(=O)N1CCC(Oc2cccc(C)n2)CC1 | 21.8
58 | Fc1cnc(N2CC3(CCN(CC4CC4)C3)C2)nc1 | -81.2
59 | Cc1ccc(CN(C)c2nccc(-c3cn(C)nc3C)n2)o1 | 50.7
60 | CCCN(CCO)C(=O)c1cc(COc2ccc3c(c2)CCCC3)on1 | 33
61 | O=C([C@H]1C[C@H]2CN(c3ncc(F)cn3)C[C@@H]1O2)N1CCCC1 | 41.2
62 | CCN1CCN(S(=O)(=O)c2cc(C)c(C)cc2Br)CC1 | 66.5
63 | CN(C)c1ncc2c(n1)C1(CCN(Cc3ccccc3F)C1)COC2 (centres undefined) | 23.6
64 | CN(CCC#N)C(=O)CCOc1cccc(F)c1 | -13.4
65 | Cc1cc(C)n(CCCNC(=O)C(C)NC(=O)CC2CCCCC2)n1 (centres undefined) | -7.98
66 | Cc1cnn(CC2CCCN2c2ncnc3ccccc23)c1 (centres undefined) | 75.9

Row | Structure (SMILES) | INHIBITION [%]
67 | NC(=O)CN1CCCC(C(=O)N2CCC(Oc3ncccn3)CC2)C1 (centres undefined) | 27.6
68 | CN1C(=O)CCCC12CCCN(C(=O)c1cc(F)cc(F)c1)C2 (centres undefined) | 33.4
69 | O=C1OCCN1CCSc1nnnn1CC(F)(F)F | 42.4
70 | COc1cccc(OC)c1OCCn1c(C)c(C)oc1=O | 22.5
71 | CC(C)(C)c1ncc(C(=O)NCCNS(C)(=O)=O)s1 | -33.9
72 | O=C(CCn1cncn1)NCC1CCS(=O)(=O)C1 (centres undefined) | 84.2
73 | O=C(NCC(F)F)c1ccc(S(=O)(=O)NCCc2c[nH]cn2)cc1 | 10.4
74 | Cc1cc(C)nc(C2CCN(C(=O)CO)CC2)n1 | 26.65
75 | O=C(NCc1csc(Br)c1)Nc1cn[nH]c1 | 17.5
76 | COC(=O)CC(c1ccc(OC)c(O)c1)c1oc(C)cc(=O)c1O (centres undefined) | 3.31
77 | Cc1nc(NCCC23CCCN2CCC3)cc(C2CCCNC2)n1 (centres undefined) | -59.5
78 | CC(C)C(C)(CNC(=O)OC(C)(C)C)NC(=O)c1cnccn1 (centres undefined) | 0.705
79 | CC(C)(O)CCc1cccc(C(=O)N2Cc3cnn(CCO)c3C2)c1 | 14
80 | Cc1cnc(Nc2cccc(C3CCCN3C(=O)CO)n2)s1 (centres undefined) | -0.902
81 | C=C(C)CN1CCC(NC(=O)Nc2ccc(F)c(C(=O)NC)c2)CC1 | 52.6
82 | CCOCC1CN(S(=O)(=O)N(C)C)Cc2cnn(CC)c21 (centres undefined) | 29
83 | CCc1nc(CN2CCN(C(=O)N3CCCCC3)CC2)cs1 | -2.53
84 | COC(=O)c1ccc(Cn2cnc(C#N)n2)cc1 | 6.23
85 | Fc1ccc(-c2noc3c2CN(CC2CC2)CC3)cc1F | 52.7
86 | NC(=O)NC(CC(=O)NCCc1ccc(F)cc1)c1ccccc1 (centres undefined) | 53.8
87 | CN1[C@H](CN2CCCC2)C[C@@H]2CN(C(=O)Cc3ccsc3)CC[C@@H]21 | -8.51
88 | O=C(NCc1ccco1)N1CCC(n2ccc(C(F)(F)F)n2)CC1 | 57.7

Row | Structure (SMILES) | INHIBITION [%]
89 | CCn1cc(CNCc2ccc(C(=O)OC)cc2)c(C)n1 | 39.7
90 | FC(F)Oc1ccc(CNCc2cc(Br)c3c(c2)OCO3)cc1 | 80.8
91 | O=C(c1cc2c(F)cccc2[nH]1)N1CCCCC1Cn1cccn1 (centres undefined) | -4.94
92 | Cc1cnn(CC2CCCN2c2ccc(C#N)cn2)c1 (centres undefined) | -16
93 | NC(=O)CN1CCCC(C(=O)N2CCC(O)(Cc3ccccc3)CC2)C1 (centres undefined) | 8.07
94 | O=C(CC1CCCO1)NS(=O)(=O)Cc1cc(-c2ccccc2)no1 (centres undefined) | 25
95 | CCc1ccc(CCC(=O)NCc2nnc[nH]2)cc1 | 24.5
96 | CN(C)C1(CNC(=O)Cc2ccc(F)cc2)CCOCC1 | -21.8
97 | CC(C)C1CCC(N2CCN(CCS(C)(=O)=O)CC2)CC1 (centres undefined) | 32.9
98 | N#Cc1ccc(N2CCC(OC3CCOCC3)CC2)cc1Cl | 57
99 | Fc1cnc(N2CCO[C@H]3[C@H](OCCN4CCCC4)CC[C@@H]32)nc1 | 4.68
100 | CCc1noc(C)c1C(=O)N1CCC(c2[nH]ncc2S(C)(=O)=O)C1 (centres undefined) | 35.2
101 | Fc1ccc([C@@H]2COC[C@H]2NCc2cccc(F)c2)cc1 | 20.2
102 | CS(=O)(=O)N1CCO[C@@H]2CN(C(=O)c3ccnnc3)C[C@@H]2C1 | 17.6
103 | CCOC(=O)[C@]12CCCN(Cc3cccs3)C[C@H]1CN(CCOC)C2 | 33.5
104 | C=C(C)CN1CCC(NC(=O)Nc2ccc(F)c(C(N)=O)c2)CC1 | 42.3
105 | Cc1cnn(C2CN(CCOc3ccccc3C#N)C2)c1 | 58.8
106 | O=C(c1ccccc1F)N1C[C@@H]2COC[C@]2(COCc2cccnc2)C1 | 10
107 | O=C1CCc2cc(NC(=O)C3CCCN3c3nccs3)ccc2N1 (centres undefined) | 24.3165
108 | c1ccc(-c2noc3c2CN(CC2CC2)CC3)cc1 | 2.3
109 | COc1ccccc1CN(C)c1nccc(-c2cn(C)nc2C)n1 | 82.3
